These results are taken from PubChem BioAssay (EPA / NIEHS).

Experiment [1] in a line: Tanguay_ZF_120hpf_MORT_legacy: (Legacy) Oregon State University Tanguay Lab 120 Hour Post-fertilization zebrafish Assay for Mortality (AID 2283633). The method in brief: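 Dechorionated Tropical 5D wild-type zebrafish embryos, one per well from 6 hpf, static exposure in 0.64% DMSO at 28C until 120 hpf. Mortality scored as binary by brightfield microscopy at 24 and 120 hpf.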

Experiment [2] in a line: Tanguay_ZF_120hpf_YSE_legacy: (Legacy) Oregon State University Tanguay Lab 120 Hour Post-fertilization zebrafish Assay for Yolk Sac Edema (AID 2283634). Put shortly:
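Dechorionated Tropical 5D wild-type zebrafish embryos were exposed statically, one per well, from 6 to 120 hpf at 28C in 0.64% DMSO. Yolk sac edema was scored present/absent by brightfield at 120 hpf, and dead embryos were excluded.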

Experiment [3] is described as follows: Tanguay_ZF_120hpf_AXIS_legacy: (Legacy) Oregon State University Tanguay Lab 120 Hour Post-fertilization zebrafish Assay for Body Axis Malformation (AID 2283635). The method in brief:
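Dechorionated wild-type Tropical 5D zebrafish embryos, one per well, statically exposed from 6 hpf to 120 hpf at 28C in 0.64% DMSO final. Body axis malformation scored present/absent by brightfield microscopy at 120 hpf; dead embryos excluded.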

Experiment [4] is described as follows: Tanguay_ZF_120hpf_EYE_legacy: (Legacy) Oregon State University Tanguay Lab 120 Hour Post-fertilization zebrafish Assay for Eye Malformation (AID 2283636).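 Further: binary presence or absence of eye malformation scored by brightfield in 120 hpf larvae.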 Put shortly: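 Binary brightfield scoring of eye defects at 120 hpf after static exposure from 6 hpf of single pronase-dechorionated wild-type embryos (28C, 0.64% DMSO). Non-mortality endpoints omitted where embryos died; fit vs DMSO.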

Experiment [5] can be described thus: Tanguay_ZF_120hpf_SNOU_legacy: (Legacy) Oregon State University Tanguay Lab 120 Hour Post-fertilization zebrafish Assay for Snout Malformation (AID 2283637). The method in brief:
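Binary snout-malformation call at 120 hpf in wild-type 5D embryos, chorion removed by pronase, under static exposure from 6 hpf at 28C (0.64% DMSO). Embryos dying by 24 or 120 hpf excluded.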

Experiment [6] can be described thus: Tanguay_ZF_120hpf_JAW_legacy: (Legacy) Oregon State University Tanguay Lab 120 Hour Post-fertilization zebrafish Assay for Jaw Malformation (AID 2283638). The method in brief: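 Dechorionated Tropical 5D wild-type zebrafish embryos, one per well, exposed statically from 6 hpf to 120 hpf at 28C in 0.64% DMSO. Jaw malformation was scored by brightfield microscopy as present or absent. It was not scored in dead embryos.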

Experiment [7] is described as follows: Tanguay_ZF_120hpf_OTIC_legacy: (Legacy) Oregon State University Tanguay Lab 120 Hour Post-fertilization zebrafish Assay for Otic Vesicle Malformation (AID 2283639). The method in brief:
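Brightfield scoring at 120 hpf, binary present/absent; DMSO negative control, 5uM trimethyltin chloride positive control. Static exposure at 28C, final DMSO 0.64% (vol/vol). Dead embryos not scored for malformation.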

A short description of experiment [8]: Tanguay_ZF_120hpf_BRAI_legacy: (Legacy) Oregon State University Tanguay Lab 120 Hour Post-fertilization zebrafish Assay for Brain Malformation (AID 2283641). The method in brief: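 Tropical 5D wild-type zebrafish embryos exposed statically until 120 hpf at 28C, 0.64% DMSO final, sealed and dark. Brain malformation scored present/absent by brightfield at 120 hpf; dead embryos excluded. Trimethyltin chloride 5uM positive control.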

Experiment [9] in a line: Tanguay_ZF_120hpf_PFIN_legacy: (Legacy) Oregon State University Tanguay Lab 120 Hour Post-fertilization zebrafish Assay for Pectoral Fin Malformation (AID 2283648).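 Further: each larva judged yes or no for fin defect by brightfield with dead larvae skipped.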 Put shortly: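 Pectoral fin malformation was recorded as a binary endpoint at 120 hpf in wild-type Tropical 5D larvae, which had been dechorionated and exposed statically from 6 hpf at 28C in 0.64% DMSO. Dead embryos were excluded.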

Experiment [10] is described as follows: Tanguay_ZF_120hpf_CFIN_legacy: (Legacy) Oregon State University Tanguay Lab 120 Hour Post-fertilization zebrafish Assay for Caudal Fin Malformation (AID 2283649). Put shortly:
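Dechorionated Tropical 5D wild-type embryos, one per well from 6 hpf, static exposure to 120 hpf at 28C in 0.64% DMSO. Caudal fin malformation scored by brightfield as present/absent; not scored in dead embryos.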

Experiment [11] is described as follows: Tanguay_ZF_120hpf_PIG_legacy: (Legacy) Oregon State University Tanguay Lab 120 Hour Post-fertilization zebrafish Assay for Pigmentation Malformation (AID 2283650). Put shortly: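 Pigment malformation recorded as a binary call at 120 hpf in zebrafish (Tropical 5D) exposed singly from 6 hpf after pronase dechorionation. Static, sealed, 28C exposure, 0.64% DMSO; mortality excludes scoring; positive-direction fit against DMSO.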

Experiment [12] is described as follows: Tanguay_ZF_120hpf_CIRC_legacy: (Legacy) Oregon State University Tanguay Lab 120 Hour Post-fertilization zebrafish Assay for Circulatory Malformation (AID 2283651). Put shortly:
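Static exposure, 6–120 hpf, 28C, sealed and dark; one dechorionated 5D embryo/well; DMSO 0.64% v/v final. Binary circulation endpoint by brightfield; dead embryos not scored.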

Experiment [13] in a line: Tanguay_ZF_120hpf_TRUN_legacy: (Legacy) Oregon State University Tanguay Lab 120 Hour Post-fertilization zebrafish Assay for Truncated Body (AID 2283655). The method in brief:
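Dechorionated Tropical 5D wild-type embryos placed singly from 6 hpf and statically exposed to 120 hpf at 28C, final DMSO 0.64%. Truncated body scored as present/absent by brightfield; not scored in dead embryos.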

Experiment [14] can be described thus: Tanguay_ZF_120hpf_NC_legacy: (Legacy) Oregon State University Tanguay Lab 120 Hour Post-fertilization zebrafish Assay for Notochord and Tail Malformation (AID 2283656). The method in brief:
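Binary notochord-distortion calls, made by brightfield inspection, form the read-out; activity is fitted in the positive direction against DMSO. Exposure ran statically from 6 to 120 hpf at 28C with 0.64% DMSO.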

Experiment [15] can be described thus: Tanguay_ZF_120hpf_TR_legacy: (Legacy) Oregon State University Tanguay Lab 120 Hour Post-fertilization zebrafish Assay for Touch Response (AID 2283667). Put shortly:
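Binary touch-response endpoint in larvae at 120 hpf after static waterborne exposure from embryo stage (28°C, 0.64% DMSO vehicle, 5 uM trimethyltin chloride as positive control); embryos dead at 24 or 120 hpf excluded; fitted as gain versus DMSO.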

Experiment [16] in a line: STM_H9_OrnithineISnorm_perc: Stemina devTOX quickPredict H9 human embryonic stem cell (hESC)-based Assay for Ornithine (ORN) Metabolite Biomarker, Normalized (AID 2283712; active means hit-call score of the fitted dose curve at least 0.9, where 1 is the maximum; inactive means score below 0.9;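 further: ornithine released into spent medium during last day measured by mass spectrometry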). The method in brief:
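UPLC-HRMS readout: endogenous ornithine EIC area / 13C-ORN internal standard, then % of 0.1% DMSO median. H9 hESCs (pluripotent), 72h exposure, re-dosed with fresh media q24h; last 24-h spent media, deproteinized in 40% acetonitrile.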

Experiment [17] is described as follows: STM_H9_CystineISnorm_perc: Stemina devTOX quickPredict H9 human embryonic stem cell (hESC)-based Assay for Cystine (CYSS) Metabolite Biomarker, Normalized (AID 2283713; active means hit-call score of the fitted dose curve at least 0.9, where 1 is the maximum; inactive means score below 0.9). The method in brief:
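UPLC-HRMS read-out: endogenous cystine peak area in spent medium, normalized to isotope-labeled internal standard and to median of 0.1% DMSO controls. Pluripotent H9 cells, 72h exposure, daily medium/compound replenishment; medium from last 24h sampled.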

Experiment [18] in a line: STM_H9_OrnCyssISnorm_ratio: Stemina devTOX quickPredict H9 human embryonic stem cell (hESC)-based Assay for Ornithine (ORN):Cystine (CYSS) Ratio (AID 2283714). Put shortly:
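Ratio of internal-standard-normalized ornithine to cystine, measured by UPLC-HRMS in spent media from the last 24 h. H9 cells kept pluripotent, dosed 72 h with daily media and compound renewal; DMSO 0.1% serves as baseline.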

Records with an inconclusive call do not appear. The source made the active and inactive calls. How the source made its calls, unless noted: active means hit-call score of the fitted dose curve at least 0.9, where 1 is the maximum; inconclusive means response in the unintended direction; inactive means score below 0.9.

As a reminder, the AC50 is the midpoint of the concentration-response curve, whichever way the signal moves.

Turning to `c1cc[n+]2c(c1)-c1cccc[n+]1CC2`, the compound was called inactive in [1], in experiment [2], in [3], in experiment [4], in experiment [5] and in [6]. Also, the compound was called inactive in experiment [7], in experiment [8], in experiment [9], in experiment [10], in experiment [11] and in experiment [12]. The result in [13], in experiment [14] and in experiment [15] was inactive. The AC50 in experiment [16] was 8.35 µM (active); in experiment [17] it was 1.7 µM (active); in experiment [18] it was 2.36 µM (active).
